Source: PubChem
Gal4-VP16 FLuc = inhibits Gal4-VP16 luciferase reporter, ROR gamma counter-screen; 3.5% of 310,000 active; Drosophila S2 Gal4-VP16 UAS-luciferase, luminescence, 20 h; Potency, µM (series often up to 53.6 µM), for inactives: at the top dose activity, negative = inhibition, hits mostly inhibitors;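 also: Gal4-VP16 expression switched on by copper sulfate through the metallothionein promoter; % is scaled to controls: 0 for no effect and ±100 for the full control effect; nearly all actives have a fitted effect of over 50% in size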
Sfp inh = blocks B. subtilis Sfp PPTase activity. Q9F4F7. Biochemical Sfp PPTase activity, qHTS. Potency, µM, without a hit: largest response in the series, negative = inhibition, actives largely listed as inhibitors. 3.5% of 310,000 active;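 also: the enzyme is Sfp with the accession as filed and its product quenches rhodamine fluorescence; 0% = enzyme reaction without inhibitor and -100% = no enzyme wells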
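Buffer: 50 mM Hepes-Na pH 7.6, 10 mM MgCl2, 0.01% Nonidet P-40, 0.01% BSA. Enzyme 15 nM, pre-exposed to compound 15 min; substrates then added and fluorescence change tracked over 30 min.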
PINK1 modulator = modulators of PINK1 expression. 0.2% of 410,000 active. Potency, µM (titrated, usually from 76.6 µM), without a hit: top-dose activation (PINK1 increase), hits mostly activators. AID 624263. PINK1 immunofluorescence, high-content cytometry, 24 h; active = well fitted activation curve with a large enough effect; inconclusive = small, poorly fitted or top-dose-only effect; cell line not stated here; also: % of control where 0% means no effect; nearly all actives have a fitted effect of over 65% in size
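Cells are seeded, rested 12 hours, then given compound at five concentrations or DMSO for 24 hours. After fixation, blocking and antibody staining, PINK1 amount and mitochondrial localization are scored; CCCP serves as control.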
RORgamma inh = blocks mouse ROR gamma transcriptional activity. P51450. Drosophila S2 Gal4-RORgamma UAS-luciferase reporter, 20 h. Potency, µM (doses to about 53.6 µM), inactives show at the highest dose activity change, negative = inhibition, most hits filed as inhibitors. 5.4% of 310,000 active; also: % is scaled to controls: 0 for no effect and ±100 for the full control effect; nearly all actives have a fitted effect of over 60% in size
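Luminescence from a UAS-regulated Photinus luciferase reporter in stably transfected Drosophila Schneider cells is measured; decreased signal marks ROR gamma inhibition. Fusion expression is induced by 700 uM copper sulfate for 20 hr.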
Epigenetic derep = derepresses silenced GFP reporter in murine cells; murine LDR cells, GFP reporter derepression, 30 h; Potency, µM (series often up to 53.9 µM), for inactives: top-dose GFP activation, hits mostly activators; 0.2% of 280,000 active; AID 1865; also: % of control where 0% means no effect; nearly all actives have a fitted effect of over 60% in size
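Readout is the number of GFP-expressing murine LDR cells, counted by cytometry following washing. Cells were treated with compound for 30 h at 37 C; the stably integrated CMV-GFP locus is normally silent.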
ClpP mod = qHTS Assay for Activators of ClpP | Potency, µM (doses to about 57.5 µM), for inactives: at the highest dose activity change, negative = active | purified B. subtilis ClpP, FRET peptide cleavage, 20 min | 1.9% of 340,000 active; active = well fitted falling curve with a large enough effect; inconclusive = small, poorly fitted or top-dose-only effect; inactive = no such curve, though single readings can be large or run the other way; also: the source files actives as falling curves though it sought activators and does not explain the sign; nearly all actives have a fitted effect of over 65% in size
Target sequence (P80244 whole entry, looked up): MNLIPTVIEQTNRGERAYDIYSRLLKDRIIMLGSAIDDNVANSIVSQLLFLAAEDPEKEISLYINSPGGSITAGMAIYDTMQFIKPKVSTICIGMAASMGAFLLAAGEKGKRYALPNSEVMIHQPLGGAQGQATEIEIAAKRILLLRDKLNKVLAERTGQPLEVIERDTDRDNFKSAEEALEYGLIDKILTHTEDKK
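FRET quenching reversal measured ClpP activation: 10 microg/mL B. subtilis ClpP at pH 8 with the FRET-FV decapeptide, read at 430 nm after 320 nm excitation. The 20-min minus 0-min signal was scaled between DMSO/no-enzyme wells and ADEP (5.8 microM final).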
The depositor's hits bear a star; [ ] = another dose, or the depositor's remark. In the library only some 8.1% were active in any assay of this set; here they are far more common. Unless noted, calls follow the shape of the dose curve; as a rule, active = well fitted curve in the direction sought with a large enough effect; inconclusive = small, poorly fitted or top-dose-only effect, or another doubt; inactive = no such curve, though single readings can be large; an effect the other way counts as inactive or inconclusive. Potency is read from the fitted curve at half-maximal effect.

For O=C(NCCc1ccccc1)c1oc2ccccc2c1COc1ccccc1 the results were Gal4-VP16 FLuc 3%, Sfp inh -10%, PINK1 modulator 5%, RORgamma inh inconclusive, Epigenetic derep 0% and ClpP mod 0%.
For COc1ccc(-c2ccnc(-n3ncc(C(=O)NC(C)(C)CO)c3C3CC3)n2)cc1F the results were PINK1 modulator -1%.
`Cc1ccc(/C=N/NC(=O)c2ccncc2)s1` gave Gal4-VP16 FLuc inconclusive, Sfp inh 15%, PINK1 modulator 5%, RORgamma inh 7.1µM* and Epigenetic derep -5%.
For CCOc1ccc(OCC(=O)NCCS(=O)(=O)N2CCN(c3cccc(Cl)c3)CC2)cc1 the results were PINK1 modulator 4%, Epigenetic derep 1% and ClpP mod -1%.
`COc1cccc(C(=O)Nc2cccc3ccccc23)c1` gave Gal4-VP16 FLuc -8%, Sfp inh 2%, PINK1 modulator 0%, RORgamma inh -12% and ClpP mod 1%.
Screening CC(C)Oc1ccc(CNC(=O)C2CCN(Cc3cc4ccccc4n3Cc3ccccc3)CC2)cc1 returned PINK1 modulator 1%, Epigenetic derep 6% and ClpP mod -10%.
For CC1CCCN(S(=O)(=O)c2cc3c4c(c2)CC(=O)N4CCC3)C1 (stereo unspecified) the results were PINK1 modulator 0%, Epigenetic derep 2% and ClpP mod 1%.
`S=C(Nc1ccc2nsnc2c1)NC1CCCCC1` gave Gal4-VP16 FLuc 5µM*, Sfp inh -91%, PINK1 modulator 8%, RORgamma inh 2.5µM*, Epigenetic derep inconclusive and ClpP mod -10%.
`COc1ccc(CNC(=S)N/N=C(\C)c2ccc(OC)cc2)cc1` gave Gal4-VP16 FLuc 5µM*, Sfp inh 6%, PINK1 modulator 7%, RORgamma inh 6.3µM* and Epigenetic derep -1%.
CCOC(=O)C(CC)Sc1nc2c(c(=O)[nH]c(=O)n2C)n1C/C=C(/C)Cl (stereo unspecified) was read as Gal4-VP16 FLuc -7%, Sfp inh 14µM*, PINK1 modulator 8%, RORgamma inh 28%, Epigenetic derep 0% and ClpP mod 4%.
For O=C(Nc1ccc(Cl)cc1)c1cccc(N2C(=O)C3C4CCC(C4)C3C2=O)c1 (stereo unspecified) the results were Gal4-VP16 FLuc -6%, Sfp inh 6%, PINK1 modulator 2%, RORgamma inh -3%, Epigenetic derep -3% and ClpP mod -3%.
`O=C(O)CCS(=O)(=O)c1nc(-c2cccs2)cc(C(F)(F)F)n1` gave Gal4-VP16 FLuc inconclusive, Sfp inh 2%, PINK1 modulator 9%[38.3 µM], RORgamma inh inconclusive, Epigenetic derep -1% and ClpP mod 14µM*.
N=c1c(S(=O)(=O)c2ccc(Cl)cc2)cc2c(=O)n3ccccc3nc2n1Cc1cccnc1 was read as Gal4-VP16 FLuc -3%, Sfp inh 2%, PINK1 modulator 40µM*, RORgamma inh -23% and ClpP mod -8%.
`CC(=O)Nc1ccc(-c2csc(NNC(=O)c3ccc(C)cc3)n2)cc1` gave Gal4-VP16 FLuc 3%[10 µM], Sfp inh 7.9µM*, PINK1 modulator 3%, RORgamma inh -22%, Epigenetic derep 1% and ClpP mod 0%.
Screening CNC(=S)Nc1ccc(C(N)=O)cc1 returned Gal4-VP16 FLuc -7%, Sfp inh 79µM*, PINK1 modulator 0%, RORgamma inh -1% and Epigenetic derep -1%.
O=C(N/N=C/c1ccccn1)c1ccc(NC(=O)c2ccccc2Cl)cc1 was read as Gal4-VP16 FLuc 2%, Sfp inh -12%, PINK1 modulator 3% and RORgamma inh -19%.
Screening CCc1cccc(NC(=O)CN2c3ccccc3S(=O)(=O)c3ccccc32)c1 returned PINK1 modulator 3%, Epigenetic derep 0% and ClpP mod -26%.
`CCOc1ccc(NC(=O)c2cc3c(s2)-c2ccccc2OC3)cc1` gave PINK1 modulator 2%, Epigenetic derep 3% and ClpP mod 0%.
`C/C(=N\NC(=O)c1ccccn1)c1ccc(Cl)cc1` gave Gal4-VP16 FLuc -29%, Sfp inh 89µM*, PINK1 modulator -1%, RORgamma inh inconclusive and Epigenetic derep 6%.
For COc1ccc(N2CCN(Cc3cc(=O)oc4cc(-c5ccccc5)c(O)cc34)CC2)cc1 the results were Gal4-VP16 FLuc inconclusive, Sfp inh 4%, PINK1 modulator 3%, RORgamma inh -1%, Epigenetic derep 4% and ClpP mod 32µM*.
O=C(c1ccc(Cn2c(=O)[nH]c3ccccc3c2=O)cc1)N1CCN(c2ccc(F)cc2)CC1 was read as Gal4-VP16 FLuc -14%, Sfp inh -8%, PINK1 modulator -3%, RORgamma inh inconclusive, Epigenetic derep -1% and ClpP mod -9%.
For CCOc1ccc(OCc2cccc(C(=O)O)c2)cc1 the results were Gal4-VP16 FLuc inconclusive, Sfp inh -6%, PINK1 modulator 5%[38.3 µM], RORgamma inh 1.6µM*, Epigenetic derep 2% and ClpP mod -1%.
For CS(=O)(=O)N1CCN(c2ccccc2NC(=O)c2ccc(-c3ccc(Br)cc3)o2)CC1 the results were Gal4-VP16 FLuc -4%, Sfp inh -3%, PINK1 modulator 13%[38.3 µM], RORgamma inh 22%, Epigenetic derep -2% and ClpP mod 32µM*.
Screening CN(C)c1ccc(CNc2nc3ccccc3n2C)cc1 returned PINK1 modulator 1% and ClpP mod -2%.
`COc1ccc(OCC(=O)NNC(=S)NC(=O)C2CC2)cc1` gave Gal4-VP16 FLuc 6%, Sfp inh 16%, PINK1 modulator 3%, RORgamma inh -13% and ClpP mod -1%.
For CCN1CCCC1CNC(=O)c1cnn(-c2ncc(C)c(-c3ccc(F)cc3)n2)c1C(C)C (stereo unspecified) the results were PINK1 modulator -1%.
Screening Cc1ccc(N(C(=O)CCl)C(C(=O)NC2CCCCC2)c2cccnc2)cc1C (stereo unspecified) returned Gal4-VP16 FLuc inconclusive, Sfp inh -2%, PINK1 modulator -1%, RORgamma inh 11µM*, Epigenetic derep 0% and ClpP mod -1%.
For O=C(Nc1ncc(Cc2ccc(C(F)(F)F)cc2)s1)c1ccc(-c2cccc([N+](=O)[O-])c2)o1 the results were Gal4-VP16 FLuc 7.1µM*, Sfp inh 18%, PINK1 modulator 5%, RORgamma inh 5.6µM*, Epigenetic derep -1% and ClpP mod -1%.
`CN(C(=O)c1cc2c(=O)n3ccccc3nc2n1C)c1ccccc1` gave PINK1 modulator 1%, Epigenetic derep 0% and ClpP mod inconclusive.
